GPR151 ag: activates the human receptor GPR151; AID 1508602; activation, % at 11.2 µM; PathHunter beta-arrestin GPR151 cells, luminescence; hit rate 1% among 650,000; in the data active = activation above about 4.9%
FBW7 activator: human FBW7 E3 ligase activation, primary screen | AlphaScreen FBW7–phospho-cyclin E peptide binding, activator screen | AID 1259310 | hit rate 0.13% among 650,000 | Q969H0 | normalized activity (activation), % at 26.1 µM; in the data active = normalized activity above about 1.9%;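 also: purified mutant Fbw7 with reduced substrate affinity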
MITF inh: human MITF inhibition, primary screen | inhibition, % at 2.6 µM | AID 1259374 | hit rate 0.91% among 650,000 | O75030 | AlphaScreen MITF homodimerization, bead proximity signal; in the data active = inhibition above about 50%
TEAD-YAP block: TEAD-YAP interaction inhibition; HEK-TIYL cells, TEAD-Gal4/YAP UAS-luciferase luminescence; inhibition, % at 9.12 µM; hit rate 1.4% among 640,000; AID 1259422; in the data active = inhibition above about 32%
A number is an active result; n = inactive; ! = repeats disagree. The list is not random: actives were taken first. Their share in the collection is about 3.4%.

SMILES	GPR151 ag	FBW7 activator	MITF inh	TEAD-YAP block
O=C1[C@H]2CN(Cc3ccc(Cl)s3)CCN2C(=O)[C@H]2CCCN12	n	n	n	n
Cc1ccc(-c2cnn(-c3ccc(C(=O)O)cc3)c2)cc1	n	n	n	42
C=CCn1c(=O)/c(=C\C=C2\C=CN(CC)c3ccccc32)s/c1=C\c1sc(-c2ccccc2)c(-c2ccccc2)[n+]1CC	n	n	n	n
CCCCC(=O)N/N=C(\C)CC(=O)Nc1cccc(I)c1	n	n	n	n
CCCCOC(=O)/C(=C1\Nc2ccc([N+](=O)[O-])cc2N1)[N+](=O)[O-]	n	n	n	n
Cc1ccc(C(=O)O/N=C(\N)c2ccccn2)c(C)c1	n	n	n	90
O=C(Nc1nc(CN2CCc3ccccc3C2)cs1)c1ccc(F)cc1	n	n	n	32
CCOc1ccc(CSc2n[nH]c(C)n2)cc1	n	n	n	88
COc1cc(/C=C2\SC(=Nc3ccccc3)NC2=O)ccc1O	n	n	n	n
Cc1ccc(S(=O)(=O)C(CNS(=O)(=O)c2cccs2)c2ccco2)cc1 (configuration not stated)	n	n	n	n
c1ccc(Nc2nc3nonc3nc2Nc2ccccc2)cc1	n	n	n	36.0
O=C(N/N=C/c1cc(I)ccc1O)c1ccccc1O	n	n	n	67.0
CN(C)c1ccc(/C=C/c2ccc(-c3ccccc3)cc2)cc1	n	n	n	n
CN(CC(=O)Nc1ccccc1Br)S(=O)(=O)c1cccs1	n	5.8	n	n
CC(C)N(CCNc1nc(Nc2ccc(-n3ccnc3)cc2)nc2c1ncn2-c1ccccc1)C(C)C	n	n	n	33.9
Cc1oc(-c2ccccc2Cl)nc1CS(=O)CC(=O)NCc1ccc2c(c1)OCO2 (configuration not stated)	n	3.9	n	n
Cc1ccccc1CSc1nnc2ccc(-c3ccc(F)cc3)nn12	n	n	n	n
CCN(CCO)c1ccc(NC(=S)Nc2ccccc2F)cc1	n	n	n	66
O=C(Nc1ccc(Cl)cc1)c1cc2ccccc2cc1NS(=O)(=O)c1ccccc1	n	n	n	53
Cc1ccc(NC(=O)c2n[nH]c3ccccc23)cc1Cl	n	n	n	n
CC(=O)Nc1cccc(Oc2ccc3c(c2)C(=O)N(c2cccc(Cl)c2)C3=O)c1	n	n	n	80
Cc1[nH]c2c(NS(=O)(=O)c3ccc4oc(=O)ccc4c3)cccc2c1C	n	n	n	n
O=C1CC(C(=O)Nc2ccc(-c3cn[nH]c3)cc2)Cc2ccccc21 (configuration not stated)	n	n	n	34
CC(C)CC(=O)N1CCC(c2nc3c(nnn3Cc3ccc(F)cc3)c(=O)[nH]2)CC1	n	n	n	n
c1ccc(Nc2ncnc3nc(-c4ccc(N5CCOCC5)nc4)[nH]c23)cc1	n	n	n	54
SMILES	GPR151 ag	FBW7 activator	MITF inh	TEAD-YAP block
N=c1ccc(Br)cn1CC(N)=O	n	n	n	n
CCOc1ccc(C/C(O)=C2/C(=N)CC(C)(C)CC2=O)cc1OCC	n	n	n	n
Cc1cnc(Nc2cnccn2)nc1NCCc1ccc(O)cc1	n	n	n	35.7
N#CC(C#N)=NNc1ccc2c(c1)OCO2	n	n	n	39
Cc1ccc(N2C(=O)c3cccc4c(Cl)ccc(c34)C2=O)cc1	n	n	n	n
CCCCNCCOc1ccc(OC)cc1	n	n	n	n
CCOC(=O)C1CCN(c2ccc([N+](=O)[O-])cc2C(=O)Nc2cc(OC)cc3cccnc23)CC1	n	2.1	n	n
N#CC(C#N)=C(N)/C(C#N)=C/c1ccc(-c2cc(C(=O)O)cc(C(=O)O)c2)o1	n	n	63	n
CCC(C)C(=O)Nc1nnc(SCC(=O)NC2CCCC2)s1 (configuration not stated)	n	n	n	n
COCCN(Cc1cc2cc3c(cc2[nH]c1=O)OCO3)C(=O)c1ccc(OC)cc1	n	n	n	n
O=C(CCl)Nc1nc(SCCOc2ccccc2)ns1	n	n	n	n

Bioassay records: PubChem, The Scripps Research Institute Molecular Screening Center
